PubChem BioAssay (NCI)
This is part of a sample that, as a whole, favours compounds with a hit. Of some 83,000 tested, about 20% had one in any assay.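 The endpoint reported here, percent growth, reads 100 for growth as untreated, 0 for no net growth and -100 for all cells dead.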 Unmarked numbers belong to inactive results. Activity calls are given as the source filed them.

The compounds below were run on M14 melanoma (assay: NCI-60 one-dose screen, 48 h (100 = growth as untreated, 0 = no growth, -100 = all killed)). Conditions: 10 µM unless noted.
Protocol: Growth inhibition of the M14 human tumor cell line is measured as a screen for anti-cancer activity. Cells are grown in 96 well plates and exposed to the test compound for 48 hours. Compounds are tested at a single concentration, which is 10^-5 M for most compounds. The reported endpoint is percent growth (GI% or GIPRCNT), where numbers from 0 - 100% represent growth inhibition, and numbers from -100% - 0 represent cell death. For example, a value of 40 represents 60% growth inhibition. A value of 0 means no net growth occurred over the course of the experiment. A value of -40 indicates 40% of cells at the beginning of the experiment died by the end of the experiment. A value of -100 means all cells are dead at the end of the experiment.
NCI-60 Human Tumor Cell Lines Screen was performed using the standard one-dose NCI protocol, which is described in more detail at https://dtp.cancer.gov/discovery_development/nci-60/default.htm.
Compounds with GIPRCNT values below 10 were considered active. Activity score was based on GIPRCNT using the following formula: […]
Score is 0 for GIPRCNT values of 100 or above, 50 for GIPRCNT values of 0, and 100 for GIPRCNT values of -100.

| SMILES | growth |
| --- | --- |
| O=C(Oc1ccccc1[N+](=O)[O-])C1CCCN1C(=O)OCc1ccccc1 (stereo not given) | 93% |
| COc1ccc(/C=C2\Oc3cc(OCCCN4CCCC4)ccc3C2=O)c(OC)c1 | 67.7% |
| COc1ccc(-c2nc3sccn3c2/C=C/C(=O)c2cc(F)cc(F)c2)cc1 | 89.2% |
| c1cc2[nH]ncc2cc1-c1nc2ccc3[nH]ncc3c2c2c1CCC2 | 21% |
| CC(C)(C)OC(=O)NCCc1ccc(N=C=S)cc1 | 75.3% |
| Cn1c(=O)cc(NC(=O)CN2CCN(c3cc4c(cc3F)c(=O)c(C(=O)O)cn4C3CC3)CC2)[nH]c1=O | 96.5% |
| COc1ccc(-c2ccc(-c3ccc(C(=N)N)cn3)s2)cc1OC | 97.4% |
| CC(C)(C)NCCC(O)c1cc2c(Cl)cc(Cl)cc2c2cc(C(F)(F)F)ccc12 (stereo not given) | -77.4% (active) |
| O=C(NCc1cn(Cc2cccc(Oc3ccccc3)c2)nn1)c1cccnc1Nc1ccc(F)cc1 | 48.1% |
| COc1ccc(/C=C(\C#N)c2cc(OC)c3c(c2)OCO3)cc1 | 12.1% |
| CCCCCCN1CSC(=S)N(CCCCCC)C1 | 96.5% |
| C1=Cc2ccccc2N(c2nnc(-c3ccccc3)o2)c2ccccc21 | 100% |
| O=C1/C(=C/c2ccccc2)Oc2ccc(O)c(I)c21 | 98.5% |
| CCCCOc1ccc(/C=C2/SC(N3CCCC3)=NC2=O)cc1 | 95.4% |
| COc1ccc(C(=O)N2NC(=O)/C(=C/c3ccc(F)cc3)N=C2c2ccccc2)cc1 | 87.2% |
| COc1ccc(-c2nc3sc(-c4cc(OC)c(OC)c(OC)c4)nn3c2/C=C2/C(=O)Nc3ccc(F)cc32)cc1 | -53.4% (active) |
| COc1ccc(Nc2ncccc2C(=O)NCc2cn(Cc3cccc(Oc4ccccc4)c3)nn2)cc1 | 38.7% |
| CN1C(=O)N(C)C2C1NN=c1s/c(=C\C=C\c3ccccc3)c(=O)n12 (stereo not given) | 41.5% |
| N#C/C(=C1C=C/C(=N/O)C(Cl)=C/1)c1ccc(Cl)cc1 | 85.1% |
| Cc1cc(N)n(S(=O)(=O)c2oc(-c3ccccc3)nc2C#N)n1 | 84.5% |

| SMILES | growth |
| --- | --- |
| CCOC(=O)C1C(=O)C=C(c2ccc(OC)cc2)CC1c1sc(N(C)Cc2ccccc2)nc1Cl (stereo not given) | 87.6% |
| Cn1c2ccc(Br)cc2c2c3c(c4c5ccccc5[nH]c4c21)C(=O)N(O)C3=O | -78.2% (active) |
| CCN(CC)c1ccc(C(=N)c2ccc(N(CC)CC)cc2)cc1 | -93.1% (active) |
| COc1cc(-c2nn(-c3cccc(NC(=O)c4cccc(C(F)(F)F)c4)c3)cc2-c2ccncc2)ccc1Cl | 12.3% |
| COc1cc(-c2nn(-c3cccc(NC(=O)c4ccc(Cl)c(C(F)(F)F)c4)c3)cc2-c2ccncc2)ccc1Cl | 26.2% |
| COc1ccc(Nc2nn3c(-c4ccccc4)cc(-c4ccccc4)nc3c2C(N)=O)c(OC)c1 | 51.3% |
| O=S(=O)(NCCNc1nccc(-c2c(-c3ccc(O)cc3)nc3sccn23)n1)c1cccc2ccccc12 | 105% |
| COc1cc(C2C3=C(COC3=O)Nc3cc4c(cc32)CCC4)cc2c1OCO2 (stereo not given) | 12% |
| COc1cc2c(cc1O)CCN1C[C@@H](CC(C)C)[C@@H](O)C[C@@H]21 | 100% |
| COc1cc(-c2nc(-c3nc4ccc(Cl)cc4[nH]3)cc3c2[nH]c2ccccc23)cc(OC)c1OC | 71.7% |
| CC(=O)Nc1nc(N)nc(NC(C)=O)c1N=O | 104% |
| CN(C[C@H]1Cc2c(cccc2N2CCN(Cc3ccccn3)CC2)CN1)[C@H]1CCCc2cccnc21 | 62.3% |
| CC(C)OC(=O)N1CCOCC1 | 103% |
| Cc1csc(NC(c2ccc(Br)cc2)c2c(C)nc3ccccn23)n1 (stereo not given) | 90.6% |
| O=C1Nc2ccc3c(c2/C1=C\c1cc2c(cc1Br)OCO2)OCO3 | -6.52% (active) |
| CN(C)c1ncnc2c1ccn2C1OC(CO)C(O)C1O (stereo not given) | 58.7% |
| O=C(Nc1ccc2c(c1)OCCO2)C(=O)c1c[nH]c2ccccc12 | 19.9% |
| O=[N+]([O-])c1cc(Cl)c2[nH]c3c(Cl)cc([N+](=O)[O-])cc3c2c1 | 16.3% |
| Nc1cccc(Cl)c1N | 104% |
| ClC(Cl)c1nc(-c2ccccc2)nc2cc(-c3ccccc3)nn12 | 98.7% |
